High-throughput results deposited in PubChem BioAssay by National Center for Advancing Translational Sciences (NCATS).
VP16 counter: counter-screen for ROR gamma inhibitors: Gal4-VP16 reporter. Drosophila S2 Gal4-VP16 UAS-luciferase, luminescence, 20 h. hit rate 3.5% among 310,000. Potency, µM (doses to about 53.6 µM), inactives show at the highest dose activity, negative = inhibition, most hits filed as inhibitors;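 note: Gal4-VP16 expression switched on by copper sulfate through the metallothionein promoter; potency is the fitted concentration of half-maximal effect; nearly all actives have a fitted effect of over 50% in size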
GALK inhibitor: galactokinase (human) inhibition | Potency, µM (top dose mostly 57.5 µM), for inactives: at the highest dose activity change, negative = inhibition, actives largely listed as inhibitors | Purified GALK, Kinase-Glo residual ATP luminescence | hit rate 0.007% among 270,000; note: potency is the fitted concentration of half-maximal effect
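Quantitative HTS: GALK 5 nM, ATP 35 uM, galactose 100 uM, 1 h room temperature, then luciferase-based ATP detection.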
RORg inh: ROR gamma (mouse) transcription inhibition | AID 2551 | hit rate 5.4% among 310,000 | Potency, µM (doses to about 53.6 µM), inactives show at the highest dose activity change, negative = inhibition, usual class: inhibitors | Drosophila S2 Gal4-RORgamma UAS-luciferase reporter, 20 h | P51450; note: potency is the fitted concentration of half-maximal effect; nearly all actives have a fitted effect of over 60% in size
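Drosophila Schneider cells stably carrying a metallothionein-driven Gal4 DBD–ROR gamma fusion and a UAS-Photinus luciferase reporter were exposed to compound for 1 hr, then induced with copper sulfate (700 uM final) for 20 hr at ambient temperature before luminescence reading.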
TrxR1 inh: inhibitors of rat thioredoxin reductase 1. O89049. recombinant rTrxR1, NADPH fluorescence consumption, selenite substrate. Potency, µM (titrated, usually from 114 µM), inactives show at the top dose activity change, negative = inhibition, hits mostly inhibitors. hit rate 1% among 390,000; note: potency is the fitted concentration of half-maximal effect; nearly all actives have a fitted effect of over 65% in size
Target sequence (O89049 whole entry, looked up): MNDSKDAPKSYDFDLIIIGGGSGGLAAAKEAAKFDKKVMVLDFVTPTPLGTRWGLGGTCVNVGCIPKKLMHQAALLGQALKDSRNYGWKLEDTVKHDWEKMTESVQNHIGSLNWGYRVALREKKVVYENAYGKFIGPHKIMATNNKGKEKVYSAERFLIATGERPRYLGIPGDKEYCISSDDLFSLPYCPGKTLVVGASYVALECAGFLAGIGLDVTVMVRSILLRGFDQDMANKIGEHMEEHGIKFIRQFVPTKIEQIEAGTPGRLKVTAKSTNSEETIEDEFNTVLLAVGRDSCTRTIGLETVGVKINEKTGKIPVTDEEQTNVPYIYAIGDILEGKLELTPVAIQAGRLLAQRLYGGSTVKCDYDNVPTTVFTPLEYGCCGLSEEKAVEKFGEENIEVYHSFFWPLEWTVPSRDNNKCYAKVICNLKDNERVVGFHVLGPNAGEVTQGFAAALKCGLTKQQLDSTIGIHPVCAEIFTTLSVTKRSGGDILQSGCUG
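Rat TrxR1 (90 nM in the dispensed reagent) was pre-reduced with 400 uM NADPH for 5 min at room temperature, then incubated with compound for 15 min. After 400 uM selenite was added, NADPH fluorescence (Ex 340/Em 450 nm) was followed for 8 min.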
TrxR1 substrate: rat thioredoxin reductase 1 substrate activity; Potency, µM (doses to about 114 µM), for inactives: at the top dose activity change, negative = substrate turnover; O89049; hit rate 0.01% among 390,000; purified TrxR1 substrate turnover, NADPH consumption readout; note: potency is the fitted concentration of half-maximal effect; nearly all actives have a fitted effect of over 50% in size
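Rat TrxR1, dispensed at 90 nM, was prereduced with 400 uM NADPH (final) for 5 min at ~22 deg C, then incubated with compound 15 min before 400 uM selenite. A first-read NADPH fluorescence drop versus no-compound background flagged substrates.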
FBPA coupling cs: inhibits coupling enzyme system, counter-screen for aldolase hits; coupling enzyme system counterscreen, AmpLite Red fluorescence; activity change, negative = inhibition, % at 58.2 µM, hits read low; hit rate 0.67% among 290,000; AID 2472; in the data active = activity change below about -30%
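Counterscreen of the coupled detection system alone, without aldolase: glyceraldehyde-3-phosphate coupling enzymes plus AmpLite Red readout. Compounds at 57.5 uM final, 10 min RT preincubation, 20 min RT reaction, fluorescence 525/598 nm.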
* marks the source's active call; other numbers are inactive results; ? = inconclusive; . = not tested or not shown; [ ] = dose if it differs, or a comment. Hits are enriched below; roughly 5.9% of the tested compounds scored in any of these assays. Unless noted, calls come from the whole dose curve; as a rule, active = well fitted curve in the direction sought with a large enough effect; inconclusive = small, poorly fitted or top-dose-only effect, or another doubt; inactive = no such curve, though single readings can be large; an effect the other way counts as inactive or inconclusive. % is set by controls: 0 for no effect and ±100 for the full control effect.

SMILES	VP16 counter	GALK inhibitor	RORg inh	TrxR1 inh	TrxR1 substrate	FBPA coupling cs
O=C(O)COc1ccccc1C(Nc1ccccn1)c1cc(Cl)c2cccnc2c1O (configuration not stated)	-2%	1%	?	?	-5%[11.4 µM]	-23
CC(C)(C)OC(=O)[C@H](Cc1ccccc1)NC(=O)c1[nH]cnc1C(=O)Nc1ccc(Cl)cc1	8.9µM*	0%	4µM*	16%[57.1 µM]	-7%	-1
CC(CC(=O)O)Nc1ccccc1O (configuration not stated)	-11%	-3%	-2%	3%[57.1 µM]	4%[57.1 µM]	-17
CC1(C)CC(=O)C(N=Nc2ccc(C(F)(F)F)cc2[N+](=O)[O-])=C(O)C1	?	2%	-35%	-5%[57.1 µM]	-14%[57.1 µM]	-16
CC(=O)OC1C(N2CCCCC2)c2c(ccc(/C=C/C(=O)N3CCCCC3)c2O)OC1(C)C (configuration not stated)	1.3µM*	-1%	?	14%[57.1 µM]	4%[57.1 µM]	0
CCN(CC)CCN(Cc1cc2cccc(C)c2[nH]c1=O)C(=S)Nc1ccccc1	-11%	0%	-19%	19%[57.1 µM]	4%[57.1 µM]	2
COc1ccc(C(=O)NC(=S)Nc2ccccc2N2CCOCC2)cc1[N+](=O)[O-]	10µM*	2%	6.3µM*	15%[57.1 µM]	-2%[57.1 µM]	2
Cc1cccc(-c2nsc(SCC(=O)Nc3nccs3)n2)c1	-14%	6%	11µM*	-16%	-14%	-1
CCOc1ccccc1NC(=O)Nc1cccc(S(N)(=O)=O)c1	14%	.	0%	13%[57.1 µM]	3%[2.29 µM]	0
CC(C)(C)c1ccc(-n2ncc3c2CCCC3NC(=O)c2ccncc2)cc1 (configuration not stated)	.	.	.	-1%	-1%	.
CCOc1ccccc1NC(=O)CN(Cc1ccccc1)S(C)(=O)=O	16%	-1%	-2%	17%	7%	7
Cc1ccc(-n2c(C3CC3c3ccc(Cl)cc3)n[nH]c2=S)cc1 (configuration not stated)	5.6µM*	-3%	2.8µM*	-10%	1%	4
CCn1c(=O)cc(C(=O)OC)sc1=Nc1ccc(F)c(F)c1	?	0%	22µM*	-12%[57.1 µM]	4%[57.1 µM]	-1
COc1ccc(NC(=S)NNC(=O)CNc2ccc(Cl)cc2)cc1	7.9µM*	12%	5.6µM*	5%	1%	11
Cc1cc2ccccn2c1C(=O)c1ccc([N+](=O)[O-])o1	?	0%	-41%	11µM*	7%[57.1 µM]	-1
Cc1ccsc1/C=N/NC(=O)c1nnn(-c2nonc2N)c1C(C)C	18µM*	3%	11µM*	7%	0%	.
O=C(Nc1nc2ccccc2s1)c1cc(-c2ccco2)nc2ccccc12	13µM*	-4%	?	?	66%	-1
Cc1ccc(C(=O)N/C(=C\c2ccc3c(c2)OCO3)C(=O)N2CCOCC2)cc1	-1%	1%	0%	18%	-6%	.
CCOC(=O)c1ccc(NC(=S)N2CCSC2c2ccc(Cl)cc2)cc1 (configuration not stated)	?	-2%	14µM*	9%	2%	1
CSc1cccc(NC(=O)/C=C/c2ccc(Cl)cc2)c1	?	-2%	?	-12%[57.1 µM]	-1%[57.1 µM]	-5
S=C(Nc1ccccc1)Nc1ccc(OCc2ccc(Cl)cc2Cl)cc1	7.1µM*	-2%	1.4µM*	0%	1%	-2
CC(C)(C)C1CCC(=NNC(=O)C(=O)NCc2cccnc2)CC1 (configuration not stated)	-3%	3%	-20%	25%	1%	0
COc1ccc(C2C(C#N)=C(N)Oc3cc(C)n(Cc4ccco4)c(=O)c32)cc1 (configuration not stated)	2%	1%	-13%	3.2µM*	1%	-3
CCN(CC)c1ccc(C(=S)NC2CCCCC2)cc1	14µM*	1%	8.9µM*	5%[57.1 µM]	-8%	0
CN(C)N=Nc1ccc(S(=O)(=O)N2CCSC2C(=O)O)cc1 (configuration not stated)	.	.	.	-8%	-16%	.
